The record followed here is PubChem BioAssay (EPA / NIEHS).

Calls of active or inactive are those of the source. The calls were made as follows: active = hit-call score of the fitted dose curve at least 0.9, where 1 is the maximum; inactive = score below 0.9.

Read-out in assay [1]: Cyclin D2 (CCND2), CCND2 (gene 894)
In words: LTEA_HepaRG_CCND2: Life Technologies and Expression Analysis (LTEA) Assay for Cyclin D2 (CCND2) using HepaRG (AID 2283449).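 Also: CCND2 transcript measured by TaqMan qRT-PCR and normalised to three housekeeping genes.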 Particulars: mRNA level, 48 h; actives raise or lower the signal. Put shortly: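 In this HepaRG study, an eight-point concentration series (max 100 uM, 0.5% DMSO) is applied for 48 h. CCND2 mRNA change is derived by qRT-PCR normalised to ACTB, GAPDH and POLR2A.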

Read-out in assay [2]: Cyclin Dependent Kinase Inhibitor 1A (CDKN1A), CDKN1A (gene 1026)
In words: LTEA_HepaRG_CDKN1A: Life Technologies and Expression Analysis (LTEA) Assay for Cyclin Dependent Kinase Inhibitor 1A (CDKN1A) using HepaRG (AID 2283450). Particulars: mRNA level, 48 h; actives raise or lower the signal. In short, it runs like this:
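Read-out is CDKN1A mRNA by TaqMan qRT-PCR, normalized to three housekeeping genes and fitted in both directions against the DMSO baseline. Human HepaRG cells were treated 48 h with test chemicals up to 100 uM in half-log steps, 0.5% DMSO.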

Read-out in assay [3]: Cyclin D1 (CCND1), CCND1 (gene 595)
In words: LTEA_HepaRG_CCND1: Life Technologies and Expression Analysis (LTEA) Assay for Cyclin D1 (CCND1) using HepaRG (AID 2283451).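 As to AC50: differentiated human HepaRG liver cells in serum-free induction medium.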 Particulars: mRNA level, 48 h; actives raise or lower the signal. Put shortly:
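HepaRG plated 48 h, medium switched to serum-free induction medium, chemicals added in duplicate (top 100 uM, half-log steps, 0.5% DMSO) for 48 h, cells lysed, RNA measured by TaqMan qRT-PCR.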

Read-out in assay [4]: catalase (CAT), CAT (gene 847)
In words: LTEA_HepaRG_CAT: Life Technologies and Expression Analysis (LTEA) Assay for catalase (CAT) using HepaRG (AID 2283452).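 As to AC50: TaqMan qRT-PCR signal normalized to ACTB GAPDH and POLR2A housekeeping genes.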 Particulars: mRNA level, 48 h; actives raise or lower the signal. Put shortly: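 Differentiated HepaRG cells in serum-free induction medium were dosed 48 h in duplicate, eight half-log concentrations from 100 uM in 0.5% DMSO. Transcript measured by TaqMan qRT-PCR, normalised to ACTB/GAPDH/POLR2A, fitted bidirectionally against DMSO.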

Read-out in assay [5]: flavin-containing dimethylaniline monooxygenases 3 (FMO3), FMO3 (gene 2328)
Put plainly: LTEA_HepaRG_FMO3: Life Technologies and Expression Analysis (LTEA) Assay for flavin-containing dimethylaniline monooxygenases 3 (FMO3) using HepaRG (AID 2283453).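 As to AC50: differentiated human HepaRG liver cells in serum-free induction medium; FMO3 transcript by TaqMan qRT-PCR normalized to ACTB GAPDH and POLR2A.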 Particulars: mRNA level, 48 h; actives raise or lower the signal. Put shortly:
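FMO3 transcript quantified by TaqMan qRT-PCR against three housekeeping genes after 48 h chemical exposure of HepaRG cells. Eight-point half-log series, top 100 uM, 0.5% DMSO vehicle; phenobarbital 1mM induction control; up- or down-regulation fitted.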

Read-out in assay [6]: Cytochrome P450 (CYP1A1), CYP1A1 (gene 1543)
In words: LTEA_HepaRG_CYP1A1: Life Technologies and Expression Analysis (LTEA) Assay for Cytochrome P450 (CYP1A1) using HepaRG (AID 2283454). Particulars: mRNA level, 48 h; actives raise or lower the signal. Put shortly:
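HepaRG, 48 h post-plating switched to serum-free induction medium; 8-pt conc-response (top 100 uM, half-log, 0.5% DMSO), duplicates, 48 h. Lysis in RLT, TaqMan qRT-PCR for CYP1A1; gain or loss vs DMSO.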

Read-out in assay [7]: CFLAR gene, CFLAR (gene 8837)
Put plainly: LTEA_HepaRG_CFLAR: Life Technologies and Expression Analysis (LTEA) Assay for CFLAR gene using HepaRG (AID 2283455). Particulars: mRNA level, 48 h; actives raise or lower the signal. In short, it runs like this:
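Gain- or loss-of-signal changes in CFLAR transcript were fitted bidirectionally relative to 0.5% DMSO. Cells (HepaRG, duplicate wells) were dosed for 48 h across eight half-log concentrations topping at 100 uM; quantitation by TaqMan qRT-PCR.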

Read-out in assay [8]: Forkhead box O1 (FOXO1), FOXO1 (gene 2308)
In words: LTEA_HepaRG_FOXO1: Life Technologies and Expression Analysis (LTEA) Assay for Forkhead box O1 (FOXO1) using HepaRG (AID 2283456). Particulars: mRNA level, 48 h; actives raise or lower the signal. Put shortly:
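Using one lot of HepaRG hepatic cells kept in 0.5% DMSO, the team applied test chemicals in duplicate, half-log dilutions from 100 uM, for 48 h. Expression, normalised to ACTB/GAPDH/POLR2A, was compared with vehicle in either direction.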

Assay [9] is described as follows: CEETOX_H295R_TESTO: CeeTox H295R High-throughput Steroidogenesis Assay for Testosterone (TESTO) (AID 2283457). Particulars: actives raise or lower the signal. In short, it runs like this:
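H295R, passage ≤10, 48 h dosing; media extracted with MTBE → HPLC-MS/MS for testosterone; 7-pt standard curve sets LLOQ/ULOQ; bidirectional fit vs DMSO; MTT viability same wells.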

Read-out in assay [10]: Forkhead box O3 (FOXO3), FOXO3 (gene 2309)
Put plainly: LTEA_HepaRG_FOXO3: Life Technologies and Expression Analysis (LTEA) Assay for Forkhead box O3 (FOXO3) using HepaRG (AID 2283459). Particulars: mRNA level, 48 h; actives raise or lower the signal. Put shortly:
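Gene-expression endpoint: FOXO3 transcript level by qRT-PCR in HepaRG cultures treated 48 h with chemicals up to 100 uM (half-log, 0.5% DMSO vehicle).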

Read-out in assay [11]: growth arrest and DNA damage 45 (GADD45B), GADD45B (gene 4616)
In words: LTEA_HepaRG_GADD45B: Life Technologies and Expression Analysis (LTEA) Assay for growth arrest and DNA damage 45 (GADD45B) using HepaRG (AID 2283461). Particulars: mRNA level, 48 h; actives raise or lower the signal. Put shortly: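 HepaRG, ~100,000 cells/well, 48 h plating; serum-free induction medium; cpd 100 uM top, half-log x8, 0.5% DMSO, duplicate, 48 h; lysis in RLT, RNA isolation, qRT-PCR; norm ACTB/GAPDH/POLR2A; bidirectional fit vs DMSO.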

Read-out in assay [12]: ABC Transporter (ABCC3), ABCC3 (gene 8714)
Put plainly: LTEA_HepaRG_ABCC3: Life Technologies and Expression Analysis (LTEA) Assay for ABC Transporter (ABCC3) using HepaRG (AID 2283462). Particulars: mRNA level, 48 h; actives raise or lower the signal. Put shortly: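 Human HepaRG, 48 h dosing, 8-pt half-log series from 100 uM, 0.5% DMSO vehicle, duplicates. ABCC3 mRNA by TaqMan qRT-PCR, housekeeping-normalized; bidirectional curve fit vs DMSO.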

Read-out in assay [13]: ABC Transporter (ABCB11), ABCB11 (gene 8647)
Put plainly: LTEA_HepaRG_ABCB11: Life Technologies and Expression Analysis (LTEA) Assay for ABC Transporter (ABCB11) using HepaRG (AID 2283463). Particulars: mRNA level, 48 h; actives raise or lower the signal. In short, it runs like this:
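Using HepaRG cultures held in 0.5% DMSO, chemicals were tested at half-log dilutions from 100 uM for 48 h. Induction or suppression of ABCB11 mRNA, normalized to ACTB, GAPDH and POLR2A, was fitted bidirectionally against vehicle.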

Read-out in assay [14]: ABC Transporter (ABCC2), ABCC2 (gene 1244)
Put plainly: LTEA_HepaRG_ABCC2: Life Technologies and Expression Analysis (LTEA) Assay for ABC Transporter (ABCC2) using HepaRG (AID 2283464). Particulars: mRNA level, 48 h; actives raise or lower the signal. In short, it runs like this:
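HepaRG, 48 h post-plating; serum-free induction medium; cpd 8-pt, 100 uM top, half-log, 0.5% DMSO, duplicate, 48 h. Readout: ABCC2 mRNA by qRT-PCR, norm. ACTB/GAPDH/POLR2A. Bidirectional fit vs DMSO baseline.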

Read-out in assay [15]: Broad substrate specificity ATP-binding cassette transporter ABCG2 (Homo sapiens) (UniProt Q9UNQ0)
Put plainly: LTEA_HepaRG_ABCG2: Life Technologies and Expression Analysis (LTEA) Assay for ABC Transporter (ABCG2) using HepaRG (AID 2283465). Particulars: mRNA level, 48 h; actives raise or lower the signal. In short, it runs like this: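 Gene expression of ABCG2 in HepaRG liver cells is quantified by qRT-PCR following 48 h exposure across an eight-point series topping at 100 uM. Values come from bidirectional fitting relative to DMSO vehicle.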

Read-out in assay [16]: ATP-citrate lyase (ACLY), ACLY (gene 47)
Put plainly: LTEA_HepaRG_ACLY: Life Technologies and Expression Analysis (LTEA) Assay for ATP-citrate lyase (ACLY) using HepaRG (AID 2283466). Particulars: mRNA level, 48 h; actives raise or lower the signal. In short, it runs like this: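 ACLY expression changes in human HepaRG liver cells are quantified by qRT-PCR after 48 h exposure to test chemicals (maximum 100 uM, half-log steps). Values are fitted in both directions relative to 0.5% DMSO vehicle.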

Read-out in assay [17]: Peroxisomal acyl-coenzyme A oxidase 1 (ACOX1) gene, ACOX1 (gene 51)
Put plainly: LTEA_HepaRG_ACOX1: Life Technologies and Expression Analysis (LTEA) Assay for Peroxisomal acyl-coenzyme A oxidase 1 (ACOX1) gene using HepaRG (AID 2283467). Particulars: mRNA level, 48 h; actives raise or lower the signal. In short, it runs like this: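 Human HepaRG hepatic cultures, 48 h treatment with test chemicals up to 100 uM. ACOX1 expression read by qRT-PCR relative to 0.5% DMSO vehicle.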

Read-out in assay [18]: Alkaline Phosphatase, Placental (ALPP) gene, ALPP (gene 250)
In words: LTEA_HepaRG_ALPP: Life Technologies and Expression Analysis (LTEA) Assay for Alkaline Phosphatase, Placental (ALPP) gene using HepaRG (AID 2283468). Particulars: mRNA level, 48 h; actives raise or lower the signal. In short, it runs like this: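 HepaRG, 48 h plating then 48 h dosing, serum-free induction medium, 0.5% DMSO. 8 conc, half-log, max 100 uM, duplicates. Endpoint: ALPP transcript by qRT-PCR, housekeeping-normalized; gain or loss fitted vs DMSO.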

Read-out in assay [19]: growth arrest and DNA damage 45 (GADD45A), GADD45A (gene 1647)
Put plainly: LTEA_HepaRG_GADD45A: Life Technologies and Expression Analysis (LTEA) Assay for growth arrest and DNA damage 45 (GADD45A) using HepaRG (AID 2283458). Particulars: mRNA level, 48 h; actives raise or lower the signal. In short, it runs like this:
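Transcript induction or loss, quantified by TaqMan qRT-PCR against three housekeeping genes, is the read-out. HepaRG cells received chemicals for 48 h across eight half-log concentrations from 100 uM in 0.5% DMSO; gain and loss fitted relative to DMSO.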

Read-out in assay [20]: ABC Transporter (ABCB1), ABCB1 (gene 5243)
Put plainly: LTEA_HepaRG_ABCB1: Life Technologies and Expression Analysis (LTEA) Assay for ABC Transporter (ABCB1) using HepaRG (AID 2283460). Particulars: mRNA level, 48 h; actives raise or lower the signal. Put shortly: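 Human liver HepaRG line treated 48 h with up to 100 uM compound (eight half-log points, 0.5% DMSO); ABCB1 mRNA change fitted bidirectionally against DMSO controls.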

Chain of Broad substrate specificity ATP-binding cassette transporter ABCG2 (Homo sapiens) (Q9UNQ0 whole entry, looked up): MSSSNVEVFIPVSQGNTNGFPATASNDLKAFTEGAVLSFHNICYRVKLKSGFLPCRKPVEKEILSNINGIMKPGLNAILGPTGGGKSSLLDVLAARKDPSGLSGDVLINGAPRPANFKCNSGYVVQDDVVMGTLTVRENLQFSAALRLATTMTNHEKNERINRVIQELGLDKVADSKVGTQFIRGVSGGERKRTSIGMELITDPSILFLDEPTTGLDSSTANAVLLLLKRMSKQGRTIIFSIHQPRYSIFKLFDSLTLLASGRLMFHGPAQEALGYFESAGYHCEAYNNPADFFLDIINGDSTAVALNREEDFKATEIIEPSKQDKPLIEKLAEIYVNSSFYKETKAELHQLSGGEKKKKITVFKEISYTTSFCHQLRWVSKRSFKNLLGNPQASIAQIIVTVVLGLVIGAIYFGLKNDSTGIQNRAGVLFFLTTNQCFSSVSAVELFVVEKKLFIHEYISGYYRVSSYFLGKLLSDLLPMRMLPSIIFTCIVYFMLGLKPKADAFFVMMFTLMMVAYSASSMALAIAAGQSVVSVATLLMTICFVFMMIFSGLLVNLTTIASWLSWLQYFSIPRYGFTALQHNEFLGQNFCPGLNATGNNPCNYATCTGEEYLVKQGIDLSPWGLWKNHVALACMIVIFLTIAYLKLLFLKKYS

In general, AC50 refers to the concentration giving half of the maximal activity seen. Consider `CCOc1ccc2c(c1)C(C)=CC(C)(C)N2`, for which the call in assay [1], in assay [3], in [4], in assay [5], in [7] and in [8] was inactive. Further, the outcome in assay [9], in assay [10], in assay [11], in assay [12], in [13] and in assay [14] was inactive. In addition, the compound was classed as inactive in assay [16], in [17] and in assay [18]. The AC50 in [2] is 50 µM (active); in assay [6], 17.5 µM (active); in [15] it was 1.02 µM (active).
For the compound `CCCCC(CC)COC(=O)CC(C(=O)OCC(CC)CCCC)S(=O)(=O)O` (stereo not given), the compound was called inactive in assay [1], in assay [2], in assay [12], in assay [13], in [15] and in assay [18]. Besides, the AC50 in assay [3] is 85.3 µM (active); in assay [4], 86.6 µM (active); in assay [5], 77.4 µM (active); in assay [6] it was 10.3 µM (active); in [7] it was 81.7 µM (active); in assay [8], 80.8 µM (active). Moreover, the AC50 in [19] is 93.9 µM (active); in assay [10], 79.8 µM (active); in assay [20] it was 89.9 µM (active); in [11], 82.2 µM (active); in assay [14] it was 89.2 µM (active); in assay [16], 90.7 µM (active). Further, the AC50 in [17] was 79.9 µM (active).
Regarding `Cc1ccc2ncccc2c1`, the compound was classed as inactive in assay [1], in assay [2], in assay [3], in [4], in [5] and in [8]. The result in assay [10], in [20], in assay [11], in assay [12], in assay [13] and in assay [14] was inactive. For the same compound, the result in assay [15], in assay [16], in [17] and in [18] was inactive. Also, the AC50 in assay [6] is 50 µM (active).
For `CCCCCCCCCCO`, the outcome in assay [1], in assay [2], in [3], in assay [4], in assay [5] and in assay [6] was inactive. Also, the call in [8], in assay [10], in assay [11], in [12], in assay [13] and in assay [14] was inactive. Also, the outcome in [15], in assay [16], in assay [17] and in assay [18] was inactive.
